# Values without a mark were called inactive. Results filed as inconclusive are left out. Active and inactive are the calls of the source. Unless noted, the call rests on the fitted dose curve; in most records, active means well fitted curve in either direction with a large enough effect (not every such curve was filed as active); inconclusive means small, poorly fitted or top-dose-only effect, or another doubt; inactive means flat fitted curve, though single readings scatter.
# Tests used:
# [1] = biological target: Lysosomal acid glucosylceramidase (Homo sapiens) (UniProt P04062); assay: Glucocerebrosidase-p2 (AID 348; in the data active means potency below about 10 µM; further: potency means the concentration at half of the fitted maximal effect); conditions: purified GBA, blue fluorogenic substrate, 40 min
# Summary of the method: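 Normal human glucocerebrosidase (0.2 nM) with blue fluorogenic substrate (80 uM final) in citrate/phosphate pH 5.9 with 10mM sodium taurocholate, 0.01% tween-20; 40 min RT, NaOH/glycine stop; fluorescence Ex 365/Em 440; AC50 from a titration from 0.6 nM upwards.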
# [2] = AP1 Signaling Pathway (AID 357); conditions: ME-180 AP-1-bla reporter, EGF-induced, beta-lactamase ratio, 5 h; at 7.69 µM (top of the series) unless noted;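 further: ME-180 reporter cells stimulated with EGF at its EC50 level; on the % scale 0 is the no-effect control and ±100 the full control effect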
# Summary of the method: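 A ratiometric CCF4 readout (405 nm excitation; 460 and 530 nm emission) quantified AP-1-driven beta-lactamase in ME-180 cells after 5 h with compound and EC50 EGF; AC50 values were derived for activators and inhibitors.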
# [3] = Stat Signaling Pathway (AID 446); conditions: ME-180 (cervical carcinoma) SIE beta-lactamase reporter, IL-6 stimulated, 5 h; at 7.69 µM (top of the series) unless noted;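 further: ME-180 cervical cancer cells given 40 pM IL-6 alongside compound; SIE-controlled beta-lactamase reporter measured as 460/530 nm FRET emission ratio; on the % scale 0 is the no-effect control and ±100 the full control effect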
# Summary of the method: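 FRET read-out (405 nm excitation, 460/530 nm emission) of a beta-lactamase reporter under a STAT-inducible element in ME-180 cervical carcinoma cells. Cells with compound receive 40 pM IL-6 for 5 h. Values are normalised to AC90 stimulation and AC90 JAK-inhibitor controls.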
# [4] = biological target: Glucocorticoid receptor (Homo sapiens) (UniProt P04150); assay: GR-GFP Redistribution (AID 450;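 active means compounds whose dose series gives a full or clear partial fitted curve of increased nuclear translocation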; further: potency means the concentration at half of the fitted maximal effect); conditions: U2OS GR-GFP nuclear translocation, laser cytometry, 2 h
# [5] = biological target: Glucocorticoid receptor (Homo sapiens) (UniProt P04150); assay: GR-EFC Redistribution (AID 451; calls by dose curve; further: potency means the concentration at half of the fitted maximal effect); conditions: CHO-K1 GR-EFC translocation, beta-gal luminescence, 2 h
# Summary of the method: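 Translocation of GR-ED fusion to nuclear EA restores b-gal, read by luminescence after 1 h room-temperature detection. Engineered CHO-K1 biosensor cells, 1,000/well, exposed 2 h at 37 C to titrations up to 46 uM final.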
# [6] = biological target: Mitogen-activated protein kinase 10 (Mus musculus) (UniProt Q61831); assay: JNK3 AlphaScreen Assay (AID 530); conditions: JNK3 lysate, c-Jun phosphorylation; series mostly up to 11.4 µM;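 further: kinase came from lysate of stimulated human HepG2 cells; signal reports phosphorylation of biotinylated GST-cJun 1-79 at Ser73 with 10 µM ATP; on the % scale 0 is the no-effect control and ±100 the full control effect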
# Summary of the method: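 Kinase buffer: 20 mM Tris-HCl pH 7.6, 10 mM MgCl2, 1 mM DTT, 0.1 mM Na3VO4, 0.01% Tween-20; ATP 10 uM. Substrate biotin-GST-cJun(1-79), enzyme from activated HepG2 lysates. Detection by Ser73 phospho-antibody AlphaScreen.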
# [7] = biological target: 3',5'-cyclic-AMP phosphodiesterase 4B (Homo sapiens) (UniProt Q07343); assay: qHTS Assay for Inhibitors of PDE-IV (AID 607; active means well fitted activation curve with a large enough effect in the main read-out, with a control signal flat, not every such curve was filed as active; further: % of control where 0% means no effect); conditions: HEK293 ACTOne CNG channel cells, membrane potential fluorescence; series mostly up to 22.9 µM
# Summary of the method: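 Cell-based read-out of cAMP via a modified cyclic nucleotide-gated channel and membrane potential dye (535/590 nm) in HEK293 cells expressing PDE4 endogenously. Compounds tested up to 22.9 uM final; 100 uM RO 20-1724 reference.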
# [8] = NFAT Signaling Pathway (AID 444); conditions: Jurkat NFAT-bla M1, carbachol, beta-lactamase ratio, 5 h; at 7.69 µM (top of the series) unless noted;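 further: carbachol stimulus at about its EC50 of 1 µM final; on the % scale 0 is the no-effect control and ±100 the full control effect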
# Summary of the method: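 Read-out: CCF4 FRET ratio (460 nm/530 nm) after 1 h RT dye loading, used for %activity and AC50 from titration series. Cells: Jurkat NFAT-β-lactamase/M1 line, treated with compound plus 1 uM carbachol for 5 h, 37 °C.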
# [9] = Confirmation and Secondary Assay for Modulators of Hemoglobin Beta Chain Splicing at IVS2 654 locus (AID 910; active means well fitted curve in the direction sought with a large enough effect; an effect the other way counts as inactive or inconclusive;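 further: HeLa cells stably carrying EGFP split by mutant beta-globin IVS2-654 intron; per-well total GFP intensity by laser scanning cytometry after 2-day treatment; % of control where 0% means no effect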); conditions: HeLa EGFP-654 splicing reporter, GFP fluorescence, 48 h; series mostly up to 38.3 µM
# Summary of the method: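 Readout: per-well total peak green fluorescence (488 nm ex, 500–520 nm em) from objects 5–250 µm, reflecting correct splicing of an EGFP-654 reporter. Compounds were applied for 2 days at 37 °C to overnight-plated HeLa EGFP-654 cells; controls were DMSO and 500 nM IVS2-654 PNA.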
# [10] = biological target: Ubiquitin carboxyl-terminal hydrolase 1 (Homo sapiens) (UniProt O94782); assay: Inhibitors of USP1/UAF1: Pilot qHTS (AID 504865; active means well fitted curve in the direction sought with a large enough effect; an effect the other way counts as inactive or inconclusive; further: potency means the concentration at half of the fitted maximal effect; nearly all actives have a fitted effect of over 35% in size); conditions: purified USP1/UAF1, Ub-rhodamine cleavage fluorescence; series mostly up to 114 µM
# Summary of the method: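 In 50mM HEPES pH 7.8 containing 0.5mM EDTA, 1mM TCEP, 0.1 mg/ml BSA and 0.01% Tween-20, 1nM USP1/UAF1 is exposed to compound for 15 min, then Ub-Rho (150nM final) is added and fluorescence is read over time.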
# [11] = biological target: Cytochrome P450 3A4 (Homo sapiens) (UniProt P08684); assay: qHTS Assay for Activators of Cytochrome P450 3A4 (AID 885; active means well fitted curve in the direction sought with a large enough effect; an effect the other way counts as inactive or inconclusive; further: nearly all actives have a fitted effect of over 65% in size); conditions: recombinant CYP3A4, Luciferin-PPXE luminescence, 60 min; series mostly up to 11.4 µM
# Summary of the method: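 Luminescent readout of luciferin formed from 25 uM Luciferin-PPXE (KM level) by 20 nM CYP3A4 in 200 mM KPO4, with 60 min NADPH-driven reaction at room temperature after 10 min compound exposure. Ketoconazole (57 uM) defined 100% inhibition.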
# [12] = biological target: Cytochrome P450 2D6 (Homo sapiens) (UniProt P10635); assay: qHTS Assay for Inhibitors and Substrates of Cytochrome P450 2D6 (AID 891; active means well fitted curve in the direction sought with a large enough effect; an effect the other way counts as inactive or inconclusive; further: potency means the concentration at half of the fitted maximal effect; nearly all actives have a fitted effect of over 60% in size); conditions: recombinant CYP2D6, luciferin-ME EGE luminescence; series mostly up to 11.4 µM
# Summary of the method: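 Luminescent read-out of luciferin formed by 5 nM human CYP2D6 demethylating 30 uM Luciferin-ME EGE (Km level) over 60 min at room temperature after NADPH regeneration addition. Data normalized to full inhibition by 1.43 uM quinidine.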
# Sequence of Lysosomal acid glucosylceramidase (Homo sapiens) (P04062 whole entry, looked up): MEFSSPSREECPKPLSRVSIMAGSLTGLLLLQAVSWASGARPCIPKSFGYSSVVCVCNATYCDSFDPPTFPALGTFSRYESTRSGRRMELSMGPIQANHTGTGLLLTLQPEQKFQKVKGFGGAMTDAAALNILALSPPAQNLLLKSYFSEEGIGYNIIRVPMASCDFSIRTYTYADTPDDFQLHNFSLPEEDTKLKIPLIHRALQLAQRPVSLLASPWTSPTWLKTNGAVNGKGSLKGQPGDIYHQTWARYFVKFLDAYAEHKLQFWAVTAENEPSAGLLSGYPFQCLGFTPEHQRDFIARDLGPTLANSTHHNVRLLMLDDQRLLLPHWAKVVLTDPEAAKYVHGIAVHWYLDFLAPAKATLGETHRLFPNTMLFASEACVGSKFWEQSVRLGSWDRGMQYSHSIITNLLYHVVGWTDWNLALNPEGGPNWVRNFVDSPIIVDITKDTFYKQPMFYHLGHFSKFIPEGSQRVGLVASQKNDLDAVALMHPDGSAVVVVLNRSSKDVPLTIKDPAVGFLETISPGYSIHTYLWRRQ
# Sequence of 3',5'-cyclic-AMP phosphodiesterase 4B (Homo sapiens) (Q07343 whole entry, looked up): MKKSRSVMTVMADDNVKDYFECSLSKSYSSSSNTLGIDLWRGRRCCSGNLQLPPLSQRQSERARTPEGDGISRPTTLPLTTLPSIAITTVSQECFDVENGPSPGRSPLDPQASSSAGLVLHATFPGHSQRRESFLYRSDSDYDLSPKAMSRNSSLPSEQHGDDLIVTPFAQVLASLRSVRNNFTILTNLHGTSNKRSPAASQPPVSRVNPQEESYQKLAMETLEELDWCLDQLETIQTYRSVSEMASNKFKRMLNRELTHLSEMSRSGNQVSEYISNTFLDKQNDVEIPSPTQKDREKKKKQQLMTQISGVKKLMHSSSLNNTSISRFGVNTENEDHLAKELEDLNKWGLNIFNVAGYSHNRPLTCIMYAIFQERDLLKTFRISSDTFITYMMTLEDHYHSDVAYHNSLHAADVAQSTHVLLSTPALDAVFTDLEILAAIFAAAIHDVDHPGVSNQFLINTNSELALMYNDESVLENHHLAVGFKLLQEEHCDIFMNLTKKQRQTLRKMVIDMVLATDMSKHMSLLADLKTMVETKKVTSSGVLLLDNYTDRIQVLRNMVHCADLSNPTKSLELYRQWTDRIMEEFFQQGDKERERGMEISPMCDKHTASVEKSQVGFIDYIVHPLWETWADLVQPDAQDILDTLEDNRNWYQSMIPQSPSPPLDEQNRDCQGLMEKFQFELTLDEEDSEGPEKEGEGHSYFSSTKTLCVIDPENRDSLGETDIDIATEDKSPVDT
# Sequence of Glucocorticoid receptor (Homo sapiens) (P04150 whole entry, looked up, the tested form may be a part): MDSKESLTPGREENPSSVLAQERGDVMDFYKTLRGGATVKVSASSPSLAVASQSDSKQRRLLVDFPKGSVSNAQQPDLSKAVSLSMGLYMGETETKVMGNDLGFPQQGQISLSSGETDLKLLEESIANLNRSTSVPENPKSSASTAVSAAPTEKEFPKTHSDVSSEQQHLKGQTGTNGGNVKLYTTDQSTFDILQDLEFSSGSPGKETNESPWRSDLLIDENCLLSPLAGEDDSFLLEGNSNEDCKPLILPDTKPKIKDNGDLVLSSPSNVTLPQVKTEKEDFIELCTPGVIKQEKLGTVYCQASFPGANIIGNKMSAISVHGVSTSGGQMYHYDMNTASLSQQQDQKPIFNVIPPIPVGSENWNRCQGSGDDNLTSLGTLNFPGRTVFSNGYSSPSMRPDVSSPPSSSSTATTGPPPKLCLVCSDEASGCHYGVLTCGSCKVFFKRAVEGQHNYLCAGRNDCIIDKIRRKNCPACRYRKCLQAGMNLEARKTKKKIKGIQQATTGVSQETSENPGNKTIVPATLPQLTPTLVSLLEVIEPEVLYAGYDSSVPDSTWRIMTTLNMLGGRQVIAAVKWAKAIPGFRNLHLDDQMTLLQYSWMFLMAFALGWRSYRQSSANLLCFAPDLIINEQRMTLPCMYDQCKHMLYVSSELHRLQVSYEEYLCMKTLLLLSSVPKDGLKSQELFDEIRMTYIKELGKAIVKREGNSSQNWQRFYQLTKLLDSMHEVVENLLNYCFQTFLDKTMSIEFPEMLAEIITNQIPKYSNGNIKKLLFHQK
# Sequence of Cytochrome P450 3A4 (Homo sapiens) (P08684 whole entry, looked up): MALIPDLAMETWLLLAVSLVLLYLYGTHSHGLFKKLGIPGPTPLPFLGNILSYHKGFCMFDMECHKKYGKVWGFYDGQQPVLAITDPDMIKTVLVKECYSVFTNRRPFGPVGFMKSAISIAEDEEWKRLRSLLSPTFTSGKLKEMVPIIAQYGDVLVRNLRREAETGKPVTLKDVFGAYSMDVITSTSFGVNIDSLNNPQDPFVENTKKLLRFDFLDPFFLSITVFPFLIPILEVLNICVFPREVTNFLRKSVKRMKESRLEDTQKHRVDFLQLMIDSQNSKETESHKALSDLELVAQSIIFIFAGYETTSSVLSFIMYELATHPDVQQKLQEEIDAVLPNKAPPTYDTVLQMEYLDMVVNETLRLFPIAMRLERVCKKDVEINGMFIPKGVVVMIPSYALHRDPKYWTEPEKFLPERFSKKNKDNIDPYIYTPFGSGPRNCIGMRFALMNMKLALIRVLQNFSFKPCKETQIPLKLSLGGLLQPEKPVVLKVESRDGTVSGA
# Sequence of Cytochrome P450 2D6 (Homo sapiens) (P10635 whole entry, looked up): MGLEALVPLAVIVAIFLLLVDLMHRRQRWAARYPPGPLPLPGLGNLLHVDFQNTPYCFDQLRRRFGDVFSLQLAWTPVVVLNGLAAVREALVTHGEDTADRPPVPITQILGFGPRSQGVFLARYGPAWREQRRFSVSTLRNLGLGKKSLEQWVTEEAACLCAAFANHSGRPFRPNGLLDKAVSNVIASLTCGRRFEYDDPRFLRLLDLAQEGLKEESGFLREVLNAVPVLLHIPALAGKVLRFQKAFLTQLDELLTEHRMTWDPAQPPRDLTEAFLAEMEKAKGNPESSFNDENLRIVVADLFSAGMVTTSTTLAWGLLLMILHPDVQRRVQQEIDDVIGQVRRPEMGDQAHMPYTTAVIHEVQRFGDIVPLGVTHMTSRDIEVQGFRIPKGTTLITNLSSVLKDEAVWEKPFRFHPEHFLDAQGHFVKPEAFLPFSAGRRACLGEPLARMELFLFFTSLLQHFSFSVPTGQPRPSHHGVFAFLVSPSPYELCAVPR
# Sequence of Ubiquitin carboxyl-terminal hydrolase 1 (Homo sapiens) (O94782 whole entry, looked up): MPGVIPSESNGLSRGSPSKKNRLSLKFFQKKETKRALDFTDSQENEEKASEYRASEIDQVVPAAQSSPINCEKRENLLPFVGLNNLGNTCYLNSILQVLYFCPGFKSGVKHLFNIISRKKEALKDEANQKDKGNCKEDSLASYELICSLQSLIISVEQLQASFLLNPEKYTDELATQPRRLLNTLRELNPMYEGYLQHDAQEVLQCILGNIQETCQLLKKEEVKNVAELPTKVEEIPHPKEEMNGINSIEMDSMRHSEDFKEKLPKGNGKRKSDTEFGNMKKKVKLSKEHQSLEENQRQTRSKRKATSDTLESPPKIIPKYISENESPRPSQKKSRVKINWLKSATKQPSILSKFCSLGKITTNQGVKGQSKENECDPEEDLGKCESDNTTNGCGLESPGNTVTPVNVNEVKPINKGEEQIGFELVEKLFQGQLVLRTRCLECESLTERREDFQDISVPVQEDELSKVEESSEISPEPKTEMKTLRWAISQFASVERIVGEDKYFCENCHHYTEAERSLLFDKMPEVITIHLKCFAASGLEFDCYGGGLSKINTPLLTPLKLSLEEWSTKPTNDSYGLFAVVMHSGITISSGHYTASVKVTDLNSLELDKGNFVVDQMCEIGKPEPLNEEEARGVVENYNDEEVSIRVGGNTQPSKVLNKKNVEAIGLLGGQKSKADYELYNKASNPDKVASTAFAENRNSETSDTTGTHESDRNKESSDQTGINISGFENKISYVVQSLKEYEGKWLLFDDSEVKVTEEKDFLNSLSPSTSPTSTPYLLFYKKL
Compound,Potency [1] [µM],"activity change, negative = inhibition [2]","activity, negative = inhibition [3] [%]",Potency [4] [µM],Potency [5] [µM],Potency [6],Potency [7],"activity change, negative = inhibition [8]",outcome [9],Potency [10],Potency [11],Potency [12]
Clc1ccc(CSCc2ccc(Cl)cc2Cl)c(Cl)c1,> 11.4,-7.04%,1.58,> 46,> 9.22,inactive,inactive,,,,,
Sc1ccc2ccccc2c1CNCc1ccccc1,> 11.4,12.3%,,> 46,> 9.22,inactive,inactive,-0.525%,,,,
COc1ccc(CNc2nc(-c3ccccc3OC)nc3ccccc23)c(OC)c1,> 11.4,-13.6%,16.1,> 46,> 46,inactive,inactive,,inactive,20 µM (active),,
COc1ccc(-c2nc3cnc(N4CCNCC4)nc3n(Cc3cccc(OC)c3)c2=O)cc1,> 11.4,109% [activator] (active),,,> 46,,inactive,101% [activator] (active),,,inactive,
CCN(CC)COC(=S)S,> 11.4,7.48%,,> 46,> 9.22,inactive,inactive,-12.2%,,,,
Cc1cccc(C(=O)O)c1C[C@H]1NCC[C@H]2c3ccccc3N[C@@H]12,> 11.4,29.4%,4.38,> 46,> 9.22,inactive,inactive,,,,,
N=C(N)SC(c1ccccc1)c1ccccc1,> 11.4,6.69%,0.795,> 46,> 9.22,inactive,inactive,,,,,
c1ccc(CN2CC[C@@H](CNc3ncnc4ccccc34)C2)cc1,> 11.4,3.93%,8.92,> 46,> 9.22,inactive,inactive,,,,,0.794 µM (active)
COc1cccc2c1C(=N)c1c(O)c3c(c(O)c1C2=O)C[C@](O)(C(C)=O)C[C@@H]3O[C@H]1C[C@H](N)[C@@H](O)[C@H](C)O1,> 11.4,-2.66%,,> 46,> 9.22,,inactive,,,,,
